Most compounds without a hit are left out; they make up all but 2.7% or so of the library.
A549 tox = counter-screen for Nrf2 inhibitors: cytotoxicity in A549 cells. A549 ARE-Fluc cells, CellTiter-Fluor viability, 18-24 h. Potency, µM (series often up to 46 µM), for the others: at the top dose activity change, negative = cytotoxicity, actives largely listed as inhibitors. 390,000 tested, 0.16% active. AID 504648; also: potency is read from the fitted curve at half-maximal effect; % is scaled to controls: 0 for no effect and ±100 for the full control effect
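A549 ARE-Fluc cells in 5% FBS OPTI-MEM, 5000 cells/well, rested 2 h then exposed to compounds in concentration-response for 18-24 h at 37 °C. Viability by CellTiter-Fluor fluorescence (Ex 405/Em 525) after 30 min; luciferase luminescence (BugLite, 15 min, RT) read afterwards.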
IDH1 R132H inh = inhibitors of human mutant IDH1 R132H | 390,000 tested, 0.093% active | IDH1-R132H enzyme, NADPH consumption, diaphorase/resazurin fluorescence | Potency, µM (titrated, usually from 76.6 µM), for the others: at the highest dose activity change, negative = inhibition, actives largely listed as inhibitors; also: potency is read from the fitted curve at half-maximal effect; % is scaled to controls: 0 for no effect and ±100 for the full control effect; nearly all actives have a fitted effect of over 65% in size
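IDH1-R132H (0.5 ug/mL) preincubated 30 min with compound, then NADPH (0.016 mM) and alpha-KG (2 mM) added; 80 min at RT, pH 7.5. Remaining NADPH coupled via diaphorase/resazurin to fluorescence (540/590 nm); concentration-response curves normalized to no-enzyme control.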
LDHA inh = LDHA (human) enzyme inhibition. P00338. purified LDHA, NADH/diaphorase-resazurin fluorescence; stronger effect = lower value. activity change, % (values are at about 110 or 230 µM). 480,000 tested, 0.15% active; in the data active = activity change below about -30%; inconclusive = mostly about -25% to -30%;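 also: plate controls were DMSO wells for no effect and wells without enzyme for full effect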
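LDH5 2 nM; NADH 0.06 mM, pyruvate 0.2 mM; 200 mM Tris pH 7.4, EDTA, Tween-20; 5 min RT. Detection: diaphorase 0.133 mg/mL + resazurin 37 µM, fluorescence ex540/em590 at 0 and 20 min; normalized to enzyme-free and DMSO wells.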
Nrf2 block = Nrf2 pathway inhibition. A549 ARE-Fluc reporter, luciferase luminescence, 18-24 h. Potency, µM (doses to about 46 µM), inactives show at the top dose activity change, negative = inhibition, actives largely listed as inhibitors. 360,000 tested, 2.1% active; also: potency is read from the fitted curve at half-maximal effect; % is scaled to controls: 0 for no effect and ±100 for the full control effect; nearly all actives have a fitted effect of over 60% in size
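Nrf2 activity is the BugLite luminescence, read 15 min after reagent at room temperature, following CellTiter-Fluor cytotoxicity readout (30 min, 37C). Compound titrations were applied for 18-24 h to 5000 A549 ARE_Fluc cells/well in 5% FBS OPTI-MEM.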
ALOX12 inh = ALOX12 (human) lipoxygenase inhibition; 580,000 tested, 1.1% active; P18054; purified 12hLO, xylenol orange hydroperoxide absorbance; Potency, µM (titrated, usually from 108 µM), inactives show at the top dose activity change, negative = inhibition, hits mostly inhibitors; also: potency is read from the fitted curve at half-maximal effect; % is scaled to controls: 0 for no effect and ±100 for the full control effect
Target sequence (P18054 whole entry, looked up): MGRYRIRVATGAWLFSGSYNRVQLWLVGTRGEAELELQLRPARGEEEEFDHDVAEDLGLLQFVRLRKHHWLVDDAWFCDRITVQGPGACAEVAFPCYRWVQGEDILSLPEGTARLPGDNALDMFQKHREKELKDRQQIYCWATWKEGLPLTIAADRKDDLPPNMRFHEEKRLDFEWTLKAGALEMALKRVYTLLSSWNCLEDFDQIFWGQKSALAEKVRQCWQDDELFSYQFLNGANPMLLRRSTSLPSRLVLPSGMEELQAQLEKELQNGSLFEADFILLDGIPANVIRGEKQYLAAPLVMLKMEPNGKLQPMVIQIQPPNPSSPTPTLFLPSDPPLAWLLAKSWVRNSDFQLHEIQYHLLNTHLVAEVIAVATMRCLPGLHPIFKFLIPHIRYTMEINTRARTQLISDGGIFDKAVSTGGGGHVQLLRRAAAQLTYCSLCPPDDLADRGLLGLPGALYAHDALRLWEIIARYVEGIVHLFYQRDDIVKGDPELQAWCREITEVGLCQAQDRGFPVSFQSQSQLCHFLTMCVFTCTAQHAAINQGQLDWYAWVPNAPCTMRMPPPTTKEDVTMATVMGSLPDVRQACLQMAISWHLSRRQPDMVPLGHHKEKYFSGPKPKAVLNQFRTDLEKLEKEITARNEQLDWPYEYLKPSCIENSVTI
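Purified human 12hLO at 150 nM in 25 mM Hepes, 0.01% Triton X-100, pH 7.0, preincubated 15 min at room temperature with compound. Reaction started with 40 uM arachidonic acid, 30 min at room temperature. Hydroperoxide measured by Fe-xylenol orange, 573/405 nm absorbance ratio.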
Nrf2 ARE act = activates Nrf2 signaling | 410,000 tested, 0.31% active | AREc32 ARE-luciferase reporter (MCF7-derived line), luminescence, 24 h | Potency, µM (highest dose often 46.1 µM), inactives show at the highest dose activation, actives largely listed as activators | AID 624171; also: potency is read from the fitted curve at half-maximal effect; % of control where 0% means no effect; nearly all actives have a fitted effect of over 65% in size
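For detection, Steady-Glo was added and plates sat 30 min at RT; before that, AREc32_Fluc cells grown overnight in OPTI-MEM/5% FBS had been treated with 23 nL compound for 24 hr at 37 deg C.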
An asterisk follows results filed as active; i = inactive; ? = inconclusive; · = no result given; [ ] = dose if it differs, or a comment. Unless noted, calls follow the shape of the dose curve; as a rule, active = well fitted curve in the direction sought with a large enough effect; inconclusive = small, poorly fitted or top-dose-only effect, or another doubt; inactive = no such curve, though single readings can be large; an effect the other way counts as inactive or inconclusive.

SMILES | A549 tox | IDH1 R132H inh | LDHA inh | Nrf2 block | ALOX12 inh | Nrf2 ARE act
CN(C)Cc1ccccc1-c1cncnc1NCc1cccs1 | · | · | · | · | -11% | ·
COc1ccc(S(=O)(=O)Nc2cccc3c2O[C@H](CN(C)Cc2ccc(Oc4ccccc4)cc2)[C@@H](C)CN([C@H](C)CO)C3=O)cc1 | -13% | -5% | -2 | 16µM* | ? | 0%
N#Cc1ccnc(N2CCN(C(=O)Nc3cccnc3)CC2)c1 | · | · | 8 | · | -2% | ·
COc1ccc(-c2cc(C(=O)OC(C)C#N)c3ccccc3n2)cc1OC (stereo not given) | · | · | -14 | · | ? | ·
S=C(N/N=C/c1ccco1)NC1CC2CCC1C2 (stereo not given) | 3% | 5% | -1 | ? | ? | 13µM*
Cc1ccc(C)c(-c2csc(NC(=O)c3ccccc3SCc3noc(C)n3)n2)c1 | · | · | 0 | · | -23% | ·
C=CCN1C(C(=O)c2ccccc2)=C(OC(=O)COc2ccccc2)c2ccccc2S1(=O)=O | ? | 3% | 0 | ? | -13% | 0%
CCOc1ccc(-c2nn3c(-c4cc(-c5ccccc5)n[nH]4)nnc3s2)cc1 | 4% | · | -5 | -19% | · | ·
CC(=NNC(=S)Nc1cccc(C)c1)c1ccccn1 | -25% | 5% | 1 | ? | ? | 7%
COc1cc(/C=C/c2[nH]c(=O)[nH]c(=O)c2[N+](=O)[O-])cc([N+](=O)[O-])c1O | 16µM* | 3% | 0 | 3% | -18% | -1%
Cc1ccnc(Nc2nc(-c3c(C)nc4sccn34)cs2)c1 | -12% | 1% | 0 | 21µM* | -22% | 0%
O=C(O)CCCn1c(O)c(C=C2N=c3ccccc3=N2)sc1=S | ? | 9% | -4 | -14% | ? | 14µM*
C/C=C(\C)C(=O)O[C@@H]1Cc2c(ccc3ccc(=O)oc23)OC1(C)C | · | · | 14 | · | 13% | ·
COc1ccccc1NC(=S)NC1CCC(CC2CCC(NC(=S)Nc3ccccc3OC)CC2)CC1 (stereo not given) | 17% | -2% | -6 | -14% | 32µM* | 0%
CC(C)Oc1ccccc1/C=N/O | · | · | 5 | · | ? | ·
CC1(C)C(=O)NC(=O)C(C#N)C1c1ccccc1 (stereo not given) | · | · | 5 | · | -20% | ·
N#CC(c1ccc(F)cc1)c1ccc(C(=O)c2ccc(F)cc2)cc1 (stereo not given) | -11% | 14% | -2 | 15µM* | 145% | 4%
CCOC(=O)N1CC=C2C(C#N)=C(N)C(C#N)(C#N)[C@H](c3ccsc3)[C@H]2C1 | -16% | 41µM* | 4 | · | -12% | ?
COc1ccc(Br)cc1CSc1nnc(C2CC2)n1C | · | · | 14 | · | 4% | ·
O=C(N/N=C/c1cccs1)c1ccncc1 | · | · | 14 | · | 4% | ·
Cc1ccc(Nc2nc(-c3ccc(O)c(O)c3)cs2)nc1 | 4% | -1% | 22 | ? | 22µM* | 19%
S=C(Nc1ccccc1)Nc1ccc(OCc2ccc(Cl)cc2Cl)cc1 | 3% | 3% | 0 | 18µM* | -13% | -2%
O=C(CCc1cccs1)N1CCSCC1 | · | · | 4 | · | ? | ·
COC(=O)CCc1sc(Nc2ccc(F)c(F)c2F)nc1-c1ccc(OC)cc1 | · | · | -23 | · | -31% | ·
O=C(CSc1nc2ccccc2c(=O)n1Cc1ccco1)c1ccccc1 | 14%[1.84 µM] | 1% | 1 | 18µM* | -15% | 5%
SMILES | A549 tox | IDH1 R132H inh | LDHA inh | Nrf2 block | ALOX12 inh | Nrf2 ARE act
CCOc1ccc(-c2cc(=O)c3ccccc3o2)cc1 | · | · | 0 | · | ? | ·
COc1cc2c(cc1OC)CN(Cc1cc(=O)c(OCc3c(F)cccc3Cl)co1)CC2 | · | · | -6 | · | ? | ·
COc1ccc(C(=O)NCCc2csc(-c3cccs3)n2)cc1 | · | · | 7 | · | 57% | ·
CNc1ncnc2c1ncn2[C@@H]1O[C@H](CO)C(O)[C@H]1O (stereo not given in full) | · | · | · | · | 1% | ·
CCc1c(C(=O)N2CCc3c(c(C(=O)O)nn3CC3CC3)C2)csc1C | · | · | · | · | 35µM* | ·
COc1cc2c(NC3CCN(C)CC3)nc(N3CCCN(C)CC3)nc2cc1OCCCCCN(C)C | · | · | 10 | · | · | ·
Cc1csc2nc(COc3c(Cl)cccc3Cl)cc(=O)n12 | · | · | 2 | · | 0% | ·
CSc1cccc(NC(=S)N2CCCN(Cc3cccc(Cl)c3)C2)c1 | 1% | -6% | -4 | ? | 35µM* | 3%
CCC(C)Nc1nc(-c2c[nH]c3ccccc23)cs1 (stereo not given) | -13% | 10% | 11 | 2% | 50µM* | 7%
COc1ccc(NS(=O)(=O)c2cccc(C(=O)Nc3ccccc3C(=O)O)c2)cc1 | -12% | -4% | -4 | -16% | ? | 0%
CCc1c(C)sc(NC(=O)C(F)(F)C(F)(F)C(F)(F)C(F)(F)F)c1C#N | · | · | 15 | · | 10µM* | ·
O=C(O)C(c1c[nH]c2cc(F)ccc12)N1CCN(CCOc2ccc(Cl)cc2)CC1 (stereo not given) | · | · | -13 | · | ? | ·
O=C(/C=C/c1cccs1)c1cc(Cl)ccc1O | -5% | -4% | 0 | 11% | -10% | 14µM*
COc1cccc(-n2c(C)c(C)c3c2ncn2nc(-c4cccs4)nc32)c1 | · | · | -36* | · | 0% | ·
N#Cc1cccnc1NCCc1coc(-c2ccc(F)cc2)n1 | · | · | -3 | · | ? | ·
CCOc1ccc(NC(=S)NC(=O)/C=C/c2ccc(OC)c(OC)c2)c([N+](=O)[O-])c1 | ? | -6% | -6 | 21µM* | -24% | -1%
Cc1nn(Cc2ccc(Cl)cc2Cl)c(C)c1NC(=O)NC12CC3CC(CC(C3)C1)C2 | -12% | 1% | -6 | 21µM* | -19% | -1%
c1ccc(C(Cc2nc(-c3ccncc3)no2)c2ccccc2)cc1 | -15% | 1% | -4 | 8.2µM* | 0% | 3%
O=C(CCN1CCN(c2ccccc2)CC1)N/N=C/c1ccc([N+](=O)[O-])o1 | ? | 5% | 12 | 21µM* | i | 11%
